Reference: PubChem BioAssay AID1745848 (National Center for Advancing Translational Sciences (NCATS), 2022)
About 940 (45%) of roughly 2,100 compounds were called active. Roughly 48% stayed inconclusive and do not appear here. The set was probably picked from earlier hits. This is one part of the list. Unmarked numbers belong to inactive results. Calls follow the shape of the dose curve; as a rule, active = well fitted inhibition curve with a large enough effect; inconclusive = small, poorly fitted or top-dose-only effect; inactive = no such curve, though single readings can be large or run the other way.
Potency is read from the fitted curve at half-maximal effect.

Assay: Confirmatory qHTS for Inhibitors of ATXN expression; also: nearly all actives have a fitted effect of over 65% in size;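 as to activity change, negative = inhibition: 0% = DMSO vehicle wells and -100% = medium-only wells without cells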
Conditions: ATXN2-luciferase reporter cells, luminescence, 24 h; series mostly up to 11.5 µM; activity change, negative = inhibition: at the top concentration
Source text: PI: Daniel Scoles Ph.D. University of Utah School of Medicine, Salt Lake City, Utah MLPCN Grant: NS073009 Spinocerebellar ataxia type 2 (SCA2) is a multisystem neurodegenerative disease caused by a dominantly acting mutation leading to expansion of a polyQ domain in the ataxin-2 protein (ATXN2). SCA2 patients develop progressive ataxia and later lose function in other neuronal systems. Prominent parkinsonian signs develop in some patients. Like many neurodegenerative disorders, no symptomatic or disease-modifying treatments are known. The primary objective of the proposed research is to identify compounds inhibiting ATXN2 expression and to test them for efficacy in SCA2 mouse models. We have developed a cell-based assay paired with an in vivo mouse model using identical luciferase expression constructs. This approach takes advantage of an ATXN2-luciferase transgene, with the luciferase gene flanked by the upstream and downstream portions of the ATXN2 gene. Here we describe a 5-7 dose quantitative high thoroughput screen (qHTS) for compounds lowering ATXN2 expression. We screened the NIH Molecular Libraries Small Molecule Repository (MLSMR) and NCGC's mechanistically annotated (MIPE) and drug repurposing (NPC) collections of compounds for lowering expression of an ATXN2-luciferase reporter in HEK-293 cells. The assay is a multiplexed cell viability assay to ensure target reduction in the absence of cytotoxicity. Secondary qHTS assays included a CMV-luciferase reporter expressed in HEK-293 cells as well as a biochemical assay using recombinant luciferase to detect inhibitors of the reporter enzyme. Compounds that inhibit ATXN2 expression but is not cytotoxic were selected for confirmatory and secondary screens.
PROTOCOL TABLE (as described by Inglese J, Shamu CE and Guy RK. 2007) SEQUENCE No. (e.g., 1, 2, 3, etc.); PARAMETER (e.g., Cells, Incubation, Reagent, etc.); VALUE; DESCRIPTION. 1; Cells; 4 uL; white, solid bottom, 1536-well Greiner assay plate. 2; Incubation; 2 hr; 37 degree C in 5% humidified CO2. 3; Compounds; 23 nL; Kalypsis pintool (Wako USA) equipped with a 1536-well pin head. 4; Incubation; 24 hr; 37 degree C in 5% humidified CO2. 5; Reagent; 1 uL; Gly-Phe-7-Amino-4-trifluoromethylcoumarin. 6; Incubation; 30 min; 37 degree C in 5% humidified CO2. 7; Detection; Fluorescence; ViewLux plate reader (PerkinElmer). 8; Reagent; 3 uL; SteadyGlo luciferase solution (Promega). 9; Incubation; 5 min; room temperature. 10; Detection; Luminescence; ViewLux plate reader (PerkinElmer). NOTES (numbers refer to Sequence numbers above) 1. […] expressing ATXN2-luciferase reporter were suspended in phenol-red free DMEM and dispensed in assay plates using a Multidrop Combi dispenser (Thermo Fisher Scientific). Wells containing medium only were plated on each plate, and values were used to normalize (100% inhibition) in the luciferase and CellTiter-Fluor assays. 2. Assay plates were incubated. Evaporation was prevented by covering assay plates with metal lids containing holes to allow gas diffusion. 3. Compounds were added in a dose response manner with the final concentrations of 57, 11.4, 2.28, 0.46, 0.091, 0.018, 0.0037 uM. Vehicle-only plates, with DMSO being pin-transferred to columns 5-48, were inserted uniformly at the beginning and the end of each library to monitor and record any shifts in assay performance. 5. 125 uM Gly-Phe-7-Amino-4-trifluoromethylcoumarin (MP Biomedicals) working concentration was used at a final concentration of 25 uM. 7. To assess cell viability; the assay plates were read using the ViewLux high-throughput CCD imager (PerkinElmer), wherein single end-point fluorescence measurement was acquired (excitation 405/10; emission 540/25 nm). 8. Detection reagent SteadyGlo Luciferase (Promega) was added to the assay plate. 10. Luminescence is then measured on the ViewLux imager equipped with a clear emission filter using a 2 sec exposure. […]
For `N#Cc1ccccc1NC(=O)C1SC(=Nc2ccccc2)C(C(=O)Nc2ccc(Cl)cc2)=C1N` (stereo not drawn), the “activity change, negative = inhibition” value was -3.14%.
In the case of `O=C(CNC(=O)c1ccccc1Br)N/N=C/c1ccccc1O`, the Potency is reported as 15.8 µM (active).
For `O=C(N/N=C/c1cc(Br)ccc1OC(=O)c1ccc(Br)cc1)c1ccncc1`, the Potency was 2.82 µM (active).
In the case of `Cc1csc2ncnc(NC3CCN(Cc4ccccc4)CC3)c12`, the Potency is reported as 0.794 µM (active).
For `CCOc1ccc(Nc2c3ccccc3nc3ccccc23)cc1`, the Potency was 12.6 µM (active).
In the case of `O=C(NC(Nc1nc2ccc([N+](=O)[O-])cc2s1)(C(F)(F)F)C(F)(F)F)c1ccccc1`, the Potency is reported as 0.355 µM (active).
For `CN(Cc1cnc2nc(N)nc(N)c2n1)c1ccc(C(=O)NC(CCC(=O)O)C(=O)O)c2ccccc12` (stereo not drawn), the Potency was 0.1 µM (active).
In the case of `COC(=O)Cc1[nH]n(-c2nc3ccccc3s2)c(=O)c1C(C)=Nc1ccc(C)cc1`, the “activity change, negative = inhibition” value is reported as -90.6% [at 57.5 µM].
In the case of `Cn1c2c(c(=O)[nH]c1=O)C(c1cccc(O)c1)C1=C(N2)c2ccccc2C1=O` (stereo not drawn), the Potency is reported as 3.98 µM (active).
In the case of `CC(Oc1ccc(Cl)cc1)C(=O)NNC(=S)NC(=O)c1ccco1` (stereo not drawn), the Potency is reported as 14.1 µM (active).
With `Cc1cc(=O)[nH]c(N=N/C(=N/Nc2ccccc2C)c2ccccc2)n1` the Potency was 1.58 µM (active).
With `Cn1ncc2c(Nc3cccc(Cl)c3)nc(Nc3cccc(Cl)c3)nc21` the Potency was 28.2 µM (active).
For `CC(C)(C)c1cc[n+](C2=C([O-])c3ccccc3C(=O)/C2=N\S(=O)(=O)c2cccs2)cc1`, the Potency was 1.12 µM (active).
With `COc1ccccc1N1CCN(C(=O)c2cc3c(C)nc4ccccc4c3o2)CC1` the Potency was 3.55 µM (active).
In the case of `COc1ccc(-c2cc(NC=O)c3ncc(-c4cccc(C(=O)NCCN(C)C)c4)n3c2)cc1`, the “activity change, negative = inhibition” value is reported as -22.5% [at 57.5 µM].
With `CC(CCc1ccccc1)NC(=O)c1ccc(C(=O)NC(C)CCc2ccccc2)cc1` (stereo not drawn) the Potency was 1.58 µM (active).
With `CC1(C)COCN1S(=O)(=O)c1ccc(C(=O)Nc2nnc(-c3ccc(Cl)s3)o2)cc1` the Potency was 1.12 µM (active).
For `Cc1cc[n+](C(C)C(=O)c2ccc(-c3ccccc3)cc2)cc1` (stereo not drawn), the Potency was 14.1 µM (active).
With `CCOc1ccc(/C=C/[N+](=O)[O-])c2ccccc12` the Potency was 15.8 µM (active).
In the case of `COc1cc(C(=O)O/N=C(\N)Cc2ccc([N+](=O)[O-])cc2)cc(OC)c1OC`, the Potency is reported as 2.82 µM (active).
For `CC(=O)Nc1ccc(NC2=Nc3ccccc3N3C2=Nc2c(c(C)nn2-c2ccccc2)C3c2ccccc2)cc1` (stereo not drawn), the Potency was 1.26 µM (active).
For `Oc1c(C(Nc2ccccn2)c2ccccn2)ccc2cccnc12` (stereo not drawn), the Potency was 3.16 µM (active).
With `COc1cccc(OCC(=O)Nc2cc(Cl)ccc2Oc2ccccc2)c1` the “activity change, negative = inhibition” value was -25.3%.
For `CC1Cc2cc(-c3csc(NC(=O)Cc4cccs4)n3)ccc2N1S(C)(=O)=O` (stereo not drawn), the Potency was 3.98 µM (active).
In the case of `CC[C@H]1CN2CCc3cc(OC)c(OC)cc3C2C[C@@H]1C[C@H]1NCCc2cc(OC)c(OC)cc21` (stereo partly drawn), the Potency is reported as 0.316 µM (active).
With `CCCCC(=O)NC(c1ccc(Cl)cc1Cl)c1ccc2cccnc2c1O` (stereo not drawn) the Potency was 0.708 µM (active).
For `Cc1cc(C(=O)CN2C(=O)c3ccccc3S2(=O)=O)c(C)n1CC1CCCO1` (stereo not drawn), the Potency was 0.355 µM (active).
In the case of `CCN(c1ccccc1)S(=O)(=O)c1ccc(C(=O)N(CCCN(C)C)c2nc3c(C)cccc3s2)cc1`, the Potency is reported as 25.1 µM (active).
For `CCCCC(=O)NC(c1ccco1)c1cc(Cl)c2cccnc2c1O` (stereo not drawn), the Potency was 3.55 µM (active).
For `Cc1ccc(SC2=C(Sc3ccc(C)cc3)C(=O)c3ccccc3C2=O)cc1`, the “activity change, negative = inhibition” value was 6.96% [at 57.5 µM].
With `COc1ccc2c(c1)[nH]c1c(=O)n(/N=C/C3C(C)C=C(C)CC3C)c(=O)[nH]c12` (stereo not drawn) the Potency was 14.1 µM (active).
For `Cc1ccc(-c2nc3cc(Br)cnc3nc2-c2ccc(C)cc2)cc1`, the “activity change, negative = inhibition” value was -7.66%.
With `CC(=O)Oc1ccc(N(C(C)=O)S(=O)(=O)c2ccc(C)cc2C)c2ccccc12` the Potency was 31.6 µM (active).
With `OC(c1ccccc1)(c1nc(-c2cc3ccccc3o2)cs1)C(F)(F)F` (stereo not drawn) the “activity change, negative = inhibition” value was 8.38% [at 57.5 µM].
For `CSc1ncnc2c1ncn2CC(=O)C1CCC2C3CCC4=CC(=O)CCC4(C)C3CCC12C` (stereo not drawn), the Potency was 11.2 µM (active).
In the case of `CCc1ccc(N(CC)C(=O)c2ccc3c(Cl)c4c(nc3c2)CCC4)cc1`, the Potency is reported as 3.55 µM (active).
With `CCC(=O)NC(c1ccc(OC)c(OC)c1)c1cc(Cl)c2cccnc2c1O` (stereo not drawn) the Potency was 2.82 µM (active).
In the case of `C/C(=N\NC(=O)C(C)n1nc(C)c([N+](=O)[O-])c1C)c1ccccc1O` (stereo not drawn), the Potency is reported as 3.16 µM (active).
For `CC[n+]1c(/C=C/c2c[nH]c3ccccc23)ccc2cc(C)ccc21`, the Potency was 7.94 µM (active).
With `CN(C)C(=O)c1cccc(-c2cnc3c(NC=O)cc(-c4ccc(F)cc4)cn23)c1` the “activity change, negative = inhibition” value was -12%.
With `Nc1ccn([C@@H]2O[C@H](CO)[C@@H](O)C2O)c(=O)n1` (stereo partly drawn) the Potency was 3.55 µM (active).
In the case of `O=C(Nc1ccc(Cl)cc1)Nc1ccc(N2CCCC2)c(S(=O)(=O)Nc2ccccc2Cl)c1`, the Potency is reported as 3.55 µM (active).
In the case of `CCOC(=O)Nc1ccc(N2CCOCC2)c(S(=O)(=O)Nc2ccc(Cl)cc2)c1`, the “activity change, negative = inhibition” value is reported as -19.7%.
For `CCn1c(COc2ccccc2C)nnc1SCC(=O)N1CCN(c2ccccc2)CC1`, the Potency was 14.1 µM (active).
In the case of `CN[C@H]1C[C@H]2c3[nH]c4ccc(-c5ccc(OC)cc5)cc4c3CCN2C(=O)[C@H]1[C@H](C)O`, the Potency is reported as 3.16 µM (active).
With `Cc1cccc2sc(NNC(=O)c3ccc(S(=O)(=O)N4CCCC(C)C4)cc3)nc12` (stereo not drawn) the Potency was 7.94 µM (active).
For `O=C(CNC(=O)C1COc2ccccc2O1)N/N=C/c1ccc(O)cc1O` (stereo not drawn), the Potency was 2.51 µM (active).
In the case of `O=C(Nc1ccc(Cl)cc1)Nc1nc(-c2sccc2Br)cs1`, the Potency is reported as 6.31 µM (active).
In the case of `Cc1nc(SCC(=O)Nc2ccc(S(=O)(=O)N3CCOCC3)cc2)c2c(C)c(C)sc2n1`, the Potency is reported as 3.98 µM (active).
For `O=C(CSCC(=O)Nc1ccccc1)N/N=C/c1c(O)ccc2ccccc12`, the Potency was 0.708 µM (active).
In the case of `OC(c1ccccc1)(c1nc(-c2ccc3ccccc3c2)cs1)C(F)(F)F` (stereo not drawn), the “activity change, negative = inhibition” value is reported as 26.4%.
For `CN(C)C(=O)c1cccc(-c2cnc3c(NC=O)cc(-c4ccccc4N(C)C)cn23)c1`, the “activity change, negative = inhibition” value was -13%.
In the case of `NC(Cc1ccc(F)cc1)c1csc(NC(=O)NC(c2ccccc2)c2ccccc2)n1` (stereo not drawn), the Potency is reported as 28.2 µM (active).
With `CCOC(=O)N(C)c1c(CC)nc2c(OCc3ccccc3OC)cccn12` the “activity change, negative = inhibition” value was -25.4% [at 57.5 µM].
For `COc1ccc(C2CC(c3cccc(Cl)c3)=NN2c2ccc(S(N)(=O)=O)cc2)cc1` (stereo not drawn), the Potency was 25.1 µM (active).
In the case of `O=C(c1cccc(Cl)c1)c1nn(-c2ccccc2)c(=O)cc1C(F)(F)F`, the Potency is reported as 31.6 µM (active).
In the case of `CCCCCn1c(=N)n(CC(O)COc2ccccc2OC)c2ccccc21` (stereo not drawn), the Potency is reported as 2.51 µM (active).
In the case of `CC1(C(=O)NCc2ccco2)CCN1C(=O)C1(c2ccccc2)CC1` (stereo not drawn), the “activity change, negative = inhibition” value is reported as 2.15%.
